Shown are actives, neighbours in structure and some others; about 1.8% of the full set was active somewhere.
VCAM1 TNFa inh – reduces TNF alpha induced VCAM1 expression in HUVEC. 95,000 compounds, 0.48% hits. HUVEC TNFa-induced VCAM-1 immunofluorescence, high-content imaging. inhibition, % at 2 µM;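 active = inhibition above the batch mean plus 3 SD, with images confirmed as a hit by eye, cut at about 37% in these data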;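 note: 0% = TNF-stimulated DMSO wells and 100% = unstimulated control wells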
IL1B cytotox – toxic to HUVEC cells under IL-1B stimulation; HUVEC cell count loss, Hoechst imaging, IL-1B stimulated; cell count reduction, % at 2 µM; 94,000 compounds, 0.41% hits; AID 845;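 active = cell count reduction more than 3 SD above the screen-wide mean, cut at about 70% in these data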;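 note: normalized per plate to untreated control cells as the no-loss baseline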
HUVEC tox TNFa – HUVEC cytotoxicity counter-screen, TNF alpha stimulated; HUVEC TNFalpha-stimulated, Hoechst cell count, imaging; cell count reduction, % at 2 µM; 93,000 compounds, 0.17% hits;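 active = cell count reduction exceeding the screen mean by over 5 SD, scaled to untreated wells per plate, cut at about 78% in these data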;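 note: cells counted after 24 h of TNF alpha exposure following the 1 h pretreatment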
E-sel TNF inh – TNF alpha driven E-selectin expression inhibition. HUVEC TNFa-induced E-selectin immunofluorescence, high content. inhibition, % at 2 µM. 120,000 compounds, 0.71% hits;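 active = inhibition above the batch mean plus 3 SD, and confirmed as a hit on visual image review, cut at about 43% in these data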;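 note: 0% = TNF-stimulated DMSO wells and 100% = unstimulated control wells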
NFkB transloc inh – blocks IL-1B driven NFkB nuclear translocation in HUVEC cells. HUVEC IL-1B NFkB p65 nuclear translocation imaging. inhibition, % at 2 µM. 94,000 compounds, 0.43% hits. AID 796;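 active = inhibition above about 30% together with a positive call from visual inspection of the well image, limit read from the data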;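 note: nuclear over cytoplasmic p65 intensity ratio measured by imaging; 0% = IL-1B stimulated DMSO wells and 100% = unstimulated DMSO wells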
IL1B NFkB pot – enhances IL-1B driven NFkB nuclear translocation; HUVEC IL-1B NFkB p65 nuclear translocation imaging; activation, % at 2 µM; 94,000 compounds, 0.3% hits; AID 819;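 active = activation above 40%, about the mean plus 3 SD, also judged a hit on visual image review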;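 note: percent activation is computed from the nuclear over cytoplasmic p65 intensity ratio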
The depositor's hits bear a star; . = no result given.

SMILES	VCAM1 TNFa inh	IL1B cytotox	HUVEC tox TNFa	E-sel TNF inh	NFkB transloc inh	IL1B NFkB pot
CCOC(=O)c1ccc(N=Cc2c(O)n(-c3ccccc3F)c(=S)[nH]c2=O)cc1	.	.	.	10.0	.	.
O=C1C(=O)c2ccccc2-c2ccccc21	83.5*	25.3	40.8	-26.0	-32.1	32.1
CNC(C(=O)c1ccccc1)C(OC)c1ccc(C)cc1 (configuration not stated)	.	.	.	7.9	.	.
CSc1ccc(CNC2CN3CCC2CC3)cc1 (configuration not stated)	93.0*	-1.4	86.4*	-2.8	1.4	-1.4
CN1/C(=C\C=C\C2=[N+](C)c3ccc4ccccc4c3C2(C)C)C(C)(C)c2ccccc21	84.1*	-23.6	28.5	6.6	10.5	-10.5
Cc1ccc2c(c1)CC1(CN2C)C(=O)NC(=O)N(CCC2=CCCCC2)C1=O (configuration not stated)	16.0	7.1	-30.2	26.9	-66.1	66.1*
CC(C)c1oc(=O)cc2c1[C@@H](O)[C@H]1OC(=O)[C@@]3(C)C[C@@H](O)[C@@H](O)[C@@]2(C)C13 (some centres not stated)	.	.	.	37.3	.	.
CCCCn1c(O)c(C=NC2CCCCC2N)c(=O)[nH]c1=O (configuration not stated)	11.5	83.7*	7.0	-3.8	99.0*	-99.0
COC(=O)C1CN(C#N)N(c2ccc(Cl)cc2)C12c1ccccc1-c1ccccc12 (configuration not stated)	.	20.6	.	63.4*	64.6*	-64.6
CN(C)C(=O)Oc1c(Cl)cc(Cl)c2cccnc12	.	.	.	74.5*	.	.
Cn1c(O)c(C(=N)COc2cccc(Cl)c2)c(=O)n(C)c1=O	5.1	-14.3	-12.9	65.3*	12.7	-12.7
CSc1ccc(CN2CCN(Cc3ccccc3Cl)CC2)cc1	.	.	.	-35.8	.	.
Cc1ccc(CS(=O)(=O)CCC(=O)N2CCC3(CC2)OCCO3)cc1	16.9	91.8*	-3.6	-5.4	-18.6	18.6
CCOC(=O)C1=C(C)OC(N)=C(C#N)C12C(=O)N(C)c1ccccc12 (configuration not stated)	9.6	-1.6	-3.8	9.2	5.4	-5.4
O=C(c1ccc2c(c1)ncn2C1CCCCC1)N1CCC2(CC1)OCCO2	92.1*	16.3	79.8*	.	-7.1	7.1
Nc1ccnn1C1CCNCC1	6.6	-15.7	-2.7	-37.3	-4.5	4.5
CCc1ccc(-c2nn(Cc3ccccc3)cc2C=O)cc1	.	.	.	17.6	.	.
C=CCn1c(O)c(/C=N/N2CCCCC2c2cccnc2)c(=O)[nH]c1=S (configuration not stated)	.	.	.	6.2	.	.
CC(=O)Nc1ccc(OCCF)cc1	.	.	.	99.9*	.	.
CN1/C(=C\C=Nc2ccccc2)C(C)(C)c2ccccc21	12.4	.	-7.7	-20.3	.	.
COC(=O)c1ccc(NC(=O)CSc2nc3ccc(N4C(=O)C5C6C=CC(C6)C5C4=O)cc3s2)cc1 (configuration not stated)	.	.	.	-23.9	.	.
CC(C)C12CN3CC(C(C)C)(CN(C1)C3c1cccnc1)C2=O (configuration not stated)	23.7	4.1	-3.8	9.6	9.5	-9.5
COc1ccc(-c2cc(C(F)(F)F)n3nc(C(=O)N4CCC5(CC4)OCCO5)cc3n2)cc1OC	7.2	88.6*	-1.1	-10.5	1.4	-1.4
COc1ccc(Oc2cc(NC(=O)c3nn(C)cc3[N+](=O)[O-])cc([N+](=O)[O-])c2)cc1	90.1*	-7.3	39.1	90.4*	-7.8	7.8
O=C(Cn1cc(C(=O)c2ccccc2)c2ccccc21)NCc1ccco1	14.1	87.9*	1.4	-0.9	93.1*	-93.1
SMILES	VCAM1 TNFa inh	IL1B cytotox	HUVEC tox TNFa	E-sel TNF inh	NFkB transloc inh	IL1B NFkB pot
C=CCOC(=O)C1=C(C)OC(N)=C(C#N)C12C(=O)N(CN1CCOCC1)c1ccccc12 (configuration not stated)	88.3*	-6.7	91.1*	.	6.4	-6.4
O=C1C(=O)c2cccc3cccc1c23	.	.	.	3.7	.	.
CN=C(SCc1ccccc1)c1c(O)n(C)c(=O)n(C)c1=O	-1.2	-15.0	-25.4	.	-19.9	19.9
Cc1cccc(NP(C)(=O)c2nc3c(s2)CCCC3)c1 (configuration not stated)	.	.	.	5.7	.	.
CCN(CC)CCOC(=O)c1ccc(N=Cc2c(O)[nH]c(=O)[nH]c2=O)cc1	16.0	13.0	5.2	51.4*	6.3	-6.3
O=C(O)CCn1cc(C=C2C(=O)NC(=O)NC2=O)c(-c2cc3ccccc3oc2=O)n1	.	.	.	-0.7	.	.
CN1CCC(n2nccc2N)CC1	-2.0	16.1	-26.4	-4.2	36.4*	-36.4
C[C@H]1CCC[C@@H](O)CCC/C=C/c2cc(O)cc(O)c2C(=O)O1	-79.9	-7.4	-47.3	-3.8	-12.7	12.7
O=C(c1ccc(-c2ccccc2)cc1)C1CCCN(Cc2ccn[nH]2)C1 (configuration not stated)	.	.	.	-8.4	.	.
Cc1ccc2c(c1)CC1(CN2C)C(=O)NC(=O)N(C(C)C)C1=O (configuration not stated)	3.2	14.4	-15.3	-31.6	-9.1	9.1
CC1CCC/C=C/C2CC(O)CC2C(O)/C=C/C(=O)O1 (configuration not stated)	94.4*	-19.1	87.0*	97.6*	2.9	-2.9
Cc1nn(Cc2ccccc2)c(C)c1C(=O)OCC(=O)Nc1ccccc1SCC#N	11.9	-8.5	-22.1	-8.8	-17.8	17.8
CC(=NCCCO)c1c(O)n(Cc2ccccc2)c(=O)[nH]c1=O	94.0*	14.6	.	-26.1	10.1	-10.1
CC1CCCCN1C(=O)c1ccc(N2CC3CC(C2)c2cccc(=O)n2C3)c([N+](=O)[O-])c1 (configuration not stated)	.	.	.	-3.6	.	.
Cc1ccc2c(c1)C1CN(C)CCC1N2C(=O)Nc1cccc(C(F)(F)F)c1 (configuration not stated)	20.9	39.7	-20.2	21.6	30.4*	-30.4
